Compound activity from PubChem BioAssay.
Rows were chosen to be rich in hits. Some 8% of all compounds tested hit in one or more screens of this group.
MARV entry inh: blocks Marburg virus binding or cell entry | Marburg virus pseudotype entry/binding inhibition, cell-based | Potency, µM (highest dose often 49.2 µM), hits mostly inhibitors | actives 6.5% (n = 18,000) | AID 720532
Lassa entry: blocks Lassa virus binding or cell entry. actives 4.1% (n = 18,000). Lassa virus pseudotyped entry inhibition, cell-based qHTS. Potency, µM (highest dose often 49.2 µM), most hits filed as inhibitors
A number is an active result; ! = a repeat was not active; [ ] = another dose, or the depositor's remark. The call rests on the fitted dose curve; tested in HEK293 cells.

For O=C(c1cccs1)N1C[C@@H](O)[C@@H](n2cc(-c3ccc(F)cc3)nn2)C[C@@H]1c1ccccc1 the results were MARV entry inh inactive and Lassa entry inactive.
For CC1=CC[C@@H](C)O[C@@]2(C1)C(=O)N(Cc1ccc(F)cc1)c1ccccc12 the results were MARV entry inh inactive[8.59 µM] and Lassa entry inactive[8.59 µM].
CCCCCCCCCOc1ccc2[nH]cc(CCN)c2c1 was read as MARV entry inh 10µM and Lassa entry 35µM!.
For C[C@H]1CCC[C@H](O)CCCCCc2cc(O)cc(O)c2C(=O)O1 the results were MARV entry inh inactive and Lassa entry inactive.
CC12C(=O)OC(=O)C1(C)C1CCC2O1 (configuration not stated) was read as MARV entry inh 3.55µM and Lassa entry 2.82µM.
`CC(=O)NC1C(OC2OC(CC(O)C3OC([N+]4=CCC(=O)NC4=O)C(O)C3O)C(O)C(O)C2NC(=O)/C=C/CCCCCCCCC(C)C)OC(CO)C(O)C1O` (configuration not stated) gave MARV entry inh inconclusive and Lassa entry inactive.
Screening NC(=O)c1cccc(Nc2nccc(Nc3cccc4[nH]ncc34)n2)c1 returned MARV entry inh inconclusive and Lassa entry inactive.
Screening O=S(=O)(N[C@@H](CO)Cc1ccccc1)c1ccc(Br)cc1F returned MARV entry inh inactive and Lassa entry inactive.
`CC(C)[C@H]1c2ccc(F)cc2CC[C@@]1(CCN(C)CCCc1nc2ccccc2[nH]1)OC(=O)C1CC1` gave MARV entry inh 8.9µM and Lassa entry inconclusive.
Screening C#CCN1C(=O)C2(CC(C)=C[C@@H](C)O2)c2c(Br)cccc21 (some centres not stated) returned MARV entry inh inactive[8.59 µM] and Lassa entry inactive[8.59 µM].
Screening CN(C)CCCN1c2ccccc2CCc2ccc(Cl)cc21 returned MARV entry inh 8.9µM and Lassa entry 11µM!.
For C=CCN1CC[C@]23CCCC[C@H]2[C@H]1Cc1ccc(O)cc13 the results were MARV entry inh 28µM and Lassa entry inconclusive.
Screening COc1cc(Nc2nccc(Nc3ccc4c(C)[nH]nc4c3)n2)cc(OC)c1OC returned MARV entry inh 9.96µM and Lassa entry inconclusive.
Cc1cc(C)c2c(c1)CO[C@H]([C@H](O)CO)[C@H]2C=Cc1ccccc1 was read as MARV entry inh inconclusive and Lassa entry inactive[8.59 µM].
Screening Cc1cc(=O)oc2cc(NC(=O)[C@H](CCCCN)NC(=O)[C@H](CC3CCCCC3)NC(=O)OCC3c4ccccc4-c4ccccc43)ccc12 returned MARV entry inh 10µM and Lassa entry inconclusive.
O=S1(=O)CC(N2CC=CC2)CN1Cc1cn(Cc2ccc(C(F)(F)F)cc2)nn1 (configuration not stated) was read as MARV entry inh inactive and Lassa entry inactive.
Screening COc1cc2c3cc1Oc1cc(ccc1O)CC1c4c(cc(OC)c(O)c4Oc4ccc(cc4)CC3N(C)CC2)CC[N+]1(C)C (configuration not stated) returned MARV entry inh inactive and Lassa entry inactive.
CNCCCN1c2ccccc2CCc2ccccc21 was read as MARV entry inh 7.9µM and Lassa entry inconclusive.
`c1ccc([C@H]2CNCc3ccccc32)cc1` gave MARV entry inh inactive and Lassa entry inactive.
`C[C@@H]([C@H](O)c1ccccc1)N(C)C` gave MARV entry inh inactive and Lassa entry inactive.
For COC(=O)CC=C[C@@H](C)[C@H](OC)c1cc(OC)ccc1Br the results were MARV entry inh inactive[8.59 µM] and Lassa entry inactive[8.59 µM].
CCOC(=O)C1=C(CCl)NC(=O)N(C(C)=O)C1c1ccccc1 (configuration not stated) was read as MARV entry inh inactive[8.59 µM].
Screening COc1ccc(OC[C@H]2CN3[C@H](c4ccc(Br)cc4)[C@H](C)CC[C@H]3C(=O)O2)cc1 returned MARV entry inh inactive[8.59 µM] and Lassa entry inactive[8.59 µM].
For c1ccc(Cc2nc3ccc(Nc4ncnc5ccccc45)cc3[nH]2)cc1 the results were MARV entry inh inactive and Lassa entry inactive.
CCCCC/C=C/C=C1/C(=O)C=C[C@@H]1C/C=C\CCCC(=O)O was read as MARV entry inh inconclusive and Lassa entry 16µM!.
Screening Cc1cc(-c2ccc(N=Nc3ccc4c(S(=O)(=O)O)cc(S(=O)(=O)O)c(N)c4c3O)c(C)c2)ccc1N=Nc1ccc2c(S(=O)(=O)O)cc(S(=O)(=O)O)c(N)c2c1O returned MARV entry inh inactive and Lassa entry inconclusive.
For Cc1ccccc1CN1CCSCCS1(=O)=O the results were MARV entry inh inconclusive and Lassa entry inactive.
`COc1cc2c(cc1CC=C(C)C)C(=O)C[C@@H](c1ccc(O)cc1)O2` gave MARV entry inh inconclusive and Lassa entry 8.91µM.
Screening CNCCCCc1cnc(C)c2[nH]c3ccccc3c12 returned MARV entry inh 11µM and Lassa entry inconclusive.
For COCCN1C(=O)NC(CCc2ccccc2)C(C(C)=O)=C1C (configuration not stated) the results were MARV entry inh inactive[8.59 µM] and Lassa entry inactive[8.59 µM].
For CNCCCCCCCCSc1nc(C(C)C)ccc1C(=O)c1cccs1 the results were MARV entry inh 5.6µM and Lassa entry inconclusive.
O=S1(=O)CCSCCN1Cc1ccc(Cl)cc1 was read as MARV entry inh inactive and Lassa entry inactive.
For CC(C)CC1C(=O)N(Cc2cn(CCC3OCCCO3)nn2)CCS(=O)(=O)N1Cc1ccc(-c2ccc(F)nc2)cc1 (configuration not stated) the results were MARV entry inh inconclusive and Lassa entry inactive.
`COc1cc2c(cc1OC)[C@@H]1O[C@](CCCCN3C(=O)c4ccccc4C3=O)(C2)OC2=C1C(=O)OC1(CCCCC1)C2` gave MARV entry inh inactive[8.59 µM] and Lassa entry inactive[8.59 µM].
CC[C@@H]1CN2CCc3cc(OC)c(OC)cc3[C@@H]2C[C@@H]1C[C@H]1NCCc2cc(OC)c(OC)cc21 was read as MARV entry inh inconclusive and Lassa entry 5.6e-05µM.
`C=CCN=C1NC(CCc2ccccc2)C(C(=O)OC)=C(C)N1CC` (configuration not stated) gave MARV entry inh inconclusive and Lassa entry inactive[8.59 µM].
`CC(=O)NNC(=O)N1Cc2ccccc2Oc2ccc(Cl)cc21` gave MARV entry inh inactive and Lassa entry inactive.
Screening CCCC[C@]12Cc3ccccc3[C@H](O1)c1c(cc(-c3ccccc3)oc1=O)O2 returned MARV entry inh inconclusive and Lassa entry inactive[8.59 µM].
For CN1CCN(C2=Nc3ccccc3Cc3ccccc32)CC1 the results were MARV entry inh inconclusive and Lassa entry inactive.
`Oc1ccc(Cl)cc1CN1CCOc2c(O)cc(-c3nc4ccccc4s3)cc2C1` gave MARV entry inh inactive and Lassa entry 1.6µM.
For COc1cc2c(Nc3ccc(NC(=O)c4ccccc4)cc3)ncnc2cc1OCCCN1CCOCC1 the results were MARV entry inh inconclusive and Lassa entry inactive.
`COc1cccc2c1C(=O)c1c(O)c3c(c(O)c1C2=O)C[C@@](O)(C(=O)CO)C[C@@H]3OC1C[C@@H](N)[C@H](O)[C@H](C)O1` (some centres not stated) gave MARV entry inh 0.89µM and Lassa entry inconclusive.
For O=C1[C@@H]2[C@H]3[C@H](O)[C@H](O)CC(=NOC[C@@H](O)COCc4ccco4)[C@H]3CC[C@H]2C(=O)N1c1ccc(F)cc1F the results were MARV entry inh inactive[8.59 µM] and Lassa entry inactive[8.59 µM].
`COc1ccc([C@]23Cc4cc(C#N)ccc4[C@H](O2)c2c(cc(C)n(-c4ccccc4)c2=O)O3)cc1` gave MARV entry inh inactive[8.59 µM] and Lassa entry inactive[8.59 µM].
Screening CC1CC2OC2/C=C\C=C/C(=O)Cc2c(Cl)c(O)cc(O)c2C(=O)O1 (configuration not stated) returned MARV entry inh 2.51µM and Lassa entry 7.94µM.
COC(=O)c1c(C(=O)OC)c2c3cc(OC)c(OC)cc3cc([Si](C)(C)C)n2c1C(=O)OC was read as MARV entry inh inactive[8.59 µM] and Lassa entry inactive[8.59 µM].
For COC(=O)C1=C(C)NC(C)=C(C(=O)OCCN(C)Cc2ccccc2)[C@H]1c1cccc([N+](=O)[O-])c1 the results were MARV entry inh inconclusive and Lassa entry inactive.
`CC(C)C[C@H]1C(=O)N2CCC[C@H]2[C@]2(O)O[C@](NC(=O)[C@@H]3C[C@@H]4c5cccc6[nH]cc(c56)C[C@H]4N(C)C3)(C(C)C)C(=O)N12` gave MARV entry inh inconclusive and Lassa entry inactive.
